Screens from PubChem.
Rows were chosen to be rich in hits. Some 9.3% of all compounds tested hit in one or more screens of this group.
Sm TGR inh – S. mansoni TGR enzyme inhibition. Q962Y6. purified TGR, DTNB reduction, TNB absorbance 405 nm. actives 3% (n = 360,000). Potency, µM (series often up to 114 µM), inactives show at the top dose activity change, negative = inhibition, hits mostly inhibitors. AID 485364; also: potency is read from the fitted curve at half-maximal effect; nearly all actives have a fitted effect of over 60% in size
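Kinetic colorimetric format: TGR-catalysed, NADPH-driven DTNB reduction monitored via TNB absorbance. Enzyme dispensed at 20 nM; compound exposure 15 min at room temperature before reaction start.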
HCV inhibitor – HCV inhibition; Huh7.5.1 HCVcc-Cre infection, luciferase reporter, 44 h; Potency, µM (doses to about 41.8 µM), inactives show top-dose activity change, negative = inhibition, usual class: inhibitors; actives 3.4% (n = 340,000); also: potency is read from the fitted curve at half-maximal effect
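HCVcc-Cre virus at an moi near 0.5 was added right after compound to cells cultured 4 h from seeding (1,000 cells/well). Luciferase activity was determined 44 h later, 15 min after substrate addition at RT.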
HCMV antiviral – inhibitors of human cytomegalovirus; HFF cells, HCMV-luciferase reporter, 72 h; hits give low values; actives 4.5% (n = 410,000); AID 1259415; activity change, negative = inhibition, % at 57.5 µM; in the data active = activity change below about -60%; inconclusive = no clear call, values can overlap the other calls; inactive = above about -39%
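HFF cells seeded 16 h at 37C, treated with compounds, infected with luciferase-reporter HCMV at MOI 1 PFU/cell; luciferase read at 72 h post infection, normalized to buffer-only and Salinomycin controls.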
Vaccinia Venus – vaccinia inhibition (Venus reporter) | actives 0.46% (n = 330,000) | Potency, µM (highest dose often 36.5 µM), for the others: top-dose activity change, negative = inhibition, actives largely listed as inhibitors | Vaccinia virus Venus reporter expression, fluorescence; calls by dose curve; tested in A549 cells; also: potency is read from the fitted curve at half-maximal effect; nearly all actives have a fitted effect of over 30% in size
FMDV antiviral – blocks foot and mouth disease virus | FMDV antiviral cell-based qHTS | Potency, µM (series often up to 57.9 µM), for inactives: at the top dose activity change, negative = inhibition, most hits filed as inhibitors | actives 1.2% (n = 410,000) | AID 1159524; calls by dose curve; tested in HEK293T cells; also: read-out not given here; potency is read from the fitted curve at half-maximal effect; nearly all actives have a fitted effect of over 45% in size
Vaccinia mCherry – vaccinia inhibition (mCherry reporter); actives 0.63% (n = 310,000); Vaccinia virus mCherry reporter infection, fluorescence; Potency, µM (titrated, usually from 36.5 µM), for the others: top-dose activity change, negative = inhibition, actives largely listed as inhibitors; AID 720579; calls by dose curve; tested in A549 cells; also: potency is read from the fitted curve at half-maximal effect; nearly all actives have a fitted effect of over 35% in size
An asterisk follows results filed as active; i = inactive; u = inconclusive; x = no result shown; [ ] = remark or other dose. Unless noted, calls follow the shape of the dose curve; as a rule, active = well fitted curve in the direction sought with a large enough effect; inconclusive = small, poorly fitted or top-dose-only effect, or another doubt; inactive = no such curve, though single readings can be large; an effect the other way counts as inactive or inconclusive. % is scaled to controls: 0 for no effect and ±100 for the full control effect.

SMILES | Sm TGR inh | HCV inhibitor | HCMV antiviral | Vaccinia Venus | FMDV antiviral | Vaccinia mCherry
CCOC1=C2CN(S(=O)(=O)c3ccc(C)cc3)[C@H](c3ccc(CC)cc3)C[C@@H]2N(S(=O)(=O)c2ccc(C)cc2)[C@H](c2ccccc2)C1 | x | x | -73.1* | -22.6% | -24.2% | 13.4%
CCC1S/C(=N/N=C/c2ccco2)N(Cc2ccccc2C)C1=O (centres undefined) | 39.8µM* | u | -19.8 | x | -6.8% | x
CCOc1ccc(Nc2cc(C)nc(-n3nc(C)cc3C)n2)cc1 | -3.5% | u | -84.2* | 15.8µM* | 20µM* | u
CC(=NCc1ccco1)c1c(O)n(Cc2ccccc2)c(=O)[nH]c1=O | 35.5µM* | -22.7% | -18.5 | -10.0% | -20.4% | -23.7%
COc1ccc([N+](=O)[O-])cc1NC(=O)Nc1cccc(Cl)c1 | 1.4% | u | -61.7* | -26.2% | u | i
COc1ccc2ccccc2c1CNCc1ccc(C)cc1 | -23.2% | u | 3.6 | 0.2% | -22.1% | -9.1%
CCc1c(C)nc2ncnn2c1N1CCCC(C(=O)NCCc2ccc(OC)cc2)C1 (centres undefined) | -1.1% | u | -68.1* | x | u | x
Cc1ccc(Nc2cc(C)nc(-n3nc(C)cc3C)n2)cc1 | -1.6% | x | -91.8* | -7.0%[7.34 µM] | 9.0% | -10.0%[7.34 µM]
COc1cccc2cc(-c3ccccc3)c(=O)oc12 | 6.0% | -0.5% | 41.1 | -9.9% | 42.4% | -9.6%
O=C(CSc1nnc(-c2cccnc2)n1Cc1ccccc1)NCc1ccco1 | 12.6µM* | 6.9% | -28.2 | -0.2% | -8.9% | -10.6%
N#Cc1ccc(-c2ccccc2)nc1SCC(=O)c1cccc(Cl)c1 | 8.8% | -11.4% | u | -5.9% | -5.1% | -11.8%
COc1ccc(Cl)cc1NC(=O)CN(C)C1CCS(=O)(=O)C1 (centres undefined) | 50.1µM* | u | 24.6 | x | -6.7% | x
COc1ccc(CCNC(=O)C2CCCN(c3ncccn3)C2)cc1 (centres undefined) | 5.9% | 2.1% | -69.4* | -2.7% | 30.6% | -2.2%
NC(=O)CN1C(=O)C(=O)N(Cc2ccc(F)cc2)C1=O | 3.0% | 8.4% | 29.0 | x | -8.1% | x
CC[C@H](C)[C@@H](C(=O)N1CCCC1c1nccs1)N(C)C(=O)[C@H](CC(C)C)N(C)C(=O)[C@H](Cc1ccc(OC)cc1)N(C)C(=O)/C=C(\C)OC (some centres undefined) | x | -24.2% | 11.3 | 0.0% | 0.0% | i
O=C(Nc1cccc(S(=O)(=O)N2CCCCCC2)c1)c1cc(=O)c2ccccc2o1 | -4.1% | u | -4.6 | -24.0% | 20µM* | -29.0%
Cc1cc(N2CCCC(C(=O)Nc3cccc4ccccc34)C2)n2ncnc2n1 (centres undefined) | 8.4% | u | -69.2* | -6.4% | u | -13.4%
COC(=O)C(O)(c1ccc(NC(=S)NC(=O)c2ccccc2)cc1)C(F)(F)F (centres undefined) | 28.2µM* | -11.1% | -20.3 | -3.3% | -5.4% | -7.4%
Cc1ccc(S(=O)(=O)N(C)C)cc1NC(=S)NC(=O)C12CC3CC(CC(C3)C1)C2 | -14.0% | 15.8µM* | -63.1* | -9.3% | u | i
CO[C@H]1C=C2CCN(C)[C@H]2C2c3cc4c(cc3C(=O)O[C@@H]21)OCO4 (some centres undefined) | -16.6% | -2.0% | -63.3* | -11.3% | 12.4% | -1.2%
CC(=O)NCc1cccc(CNC(C)=O)n1 | -3.8% | 4.0% | -9.3 | x | -11.6% | x
O=C(CSC(=S)N1CCOCC1)Nc1nc(-c2ccccc2)c(-c2ccccc2)o1 | -13.1% | u | -8.4 | x | 0.0% | x
CCOc1ccccc1Nc1nc(-c2sc(C)nc2C)cs1 | 0.0% | u | 58.6 | u | 4.3% | 3.55µM*
COc1ccc(NC(=S)Nc2cc(C)ccn2)c(OC)c1 | -19.7% | u | 21.5 | -14.2% | 53.4% | i
Fc1ccc(CNc2ncnc3cc(Cl)ccc23)cc1 | -4.8% | 10µM* | u | x | u | x
SMILES | Sm TGR inh | HCV inhibitor | HCMV antiviral | Vaccinia Venus | FMDV antiviral | Vaccinia mCherry
CCCCN(CCCC)C(=O)/C=C/c1cccc([N+](=O)[O-])c1 | 12.6% | u | -37.2 | -20.6% | u | x
Cc1cccc(-c2cc3nc4c(c(N5CCC6(CC5)OCCO6)n3n2)CCCC4)c1 | x | 10µM* | -3.5 | -2.8% | 20.0% | -15.6%
CC1CN(C(NC(=O)C(C)(C)C)C(Cl)(Cl)Cl)CC(C)O1 (centres undefined) | 35.5µM* | 1.3% | -7.1 | -7.6% | 17.0% | i
CCOc1ccc(CNC(=O)c2cccc(NC(=O)N3CCSc4ncccc43)c2)cc1OC | 0.6% | x | u | -9.3% | 14.1µM* | -8.6%
Cc1ccc(Nc2c([N+](=O)[O-])c(=O)n(C)c3ccccc23)cc1C | -3.1% | u | -6.6 | x | -9.7% | x
CN(C)S(=O)(=O)Nc1ccccn1 | 34.0% | 3.0% | u | -1.2% | -3.7% | i
CC(=O)Nc1c(C(=O)N2CCCCCC2)cnn1-c1ccccc1Cl | -13.3% | -0.8% | -8.6 | x | -5.5% | x
COC(=O)CNC(=O)C1CCCN1C(=O)CNC(=O)OCc1ccccc1 (centres undefined) | -0.4% | 5.8% | -14.7 | -3.3% | -1.1% | i
CCOC(=O)CSc1nc2cc3c(cc2c(=O)n1CCCC(=O)NCCc1ccc(OC)c(OC)c1)OCO3 | 4.8% | x | 21.0 | -9.2% | -20.7% | -14.8%
CCOc1ccccc1NC(=O)c1nnn(-c2ccc3c(c2)OCCO3)c1N | 11.4% | u | u | -28.1% | -5.3% | u
Cc1ccc2cc(C(c3nnnn3Cc3ccccc3)N3CCc4ccccc43)c(=O)[nH]c2c1 (centres undefined) | 3.5% | u | -6.7 | x | 23.2% | x
CC(/C=N/NC(=O)CSc1ccccn1)=C\c1ccc(C(C)C)cc1 | -0.6% | -7.0% | 58.3 | -4.4% | 0.8% | -13.0%
CSc1nn(CCc2ccncc2)c(=S)s1 | 35.5µM* | 8.6% | -31.1 | -25.8% | -21.2% | i
O=C(NCC(c1ccco1)N1CCCCC1)c1cccc(S(=O)(=O)Nc2ccc(F)cc2)c1 (centres undefined) | -12.9% | u | -11.5 | -16.5% | 41.0% | -16.8%
O=[N+]([O-])c1ccc(S(=O)(=O)c2ccccc2)nc1 | 0.316µM* | u | -98.0* | u | 35.5µM* | -20.2%
CCOc1ccc(OCC)c(NC(=O)c2cc3ccccn3n2)c1 | -31.3% | x | 7.7 | -3.9% | 38.2% | -12.3%
O=C(NC(=S)Nc1ccc(Cl)cc1)c1ccccc1 | u | 2.8% | 72.1 | -2.6% | 36.4% | i
COc1ccc(Cc2noc(CN3CCCC(C(=O)c4cccs4)C3)n2)cc1OC (centres undefined) | -8.8% | -12.1% | 3.8 | -8.2% | u | i
C/C(=N\NC(=S)NCc1ccccc1)c1ccc2ccccc2c1OC(F)F | 1.5% | 12.6µM* | -0.3 | x | 4.1% | x
COc1ccc([N+](=O)[O-])cc1NC(=O)Cc1noc2ccc(C)cc12 | 0.9% | 13.5% | 24.9 | -2.9% | -16.3% | -1.4%
